{"source": "paper PMC4336329", "about": "(PLoS ONE, 2015)", "note": "The whole screen tested about 310,000 compounds, of which about 14,000 (4.5%) showed an effect of 50% or more. Effects have a minus sign here. This is one part of a sample in which strong results are shown more often than they occur.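 Further: peak tail current of the secondary pulse compared with the same well before compound.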"}
{"molecular_target": "human ether-à-go-go-related gene (hERG) potassium channel (human, UniProt Q12809)", "sequence (Q12809 whole entry, looked up)": "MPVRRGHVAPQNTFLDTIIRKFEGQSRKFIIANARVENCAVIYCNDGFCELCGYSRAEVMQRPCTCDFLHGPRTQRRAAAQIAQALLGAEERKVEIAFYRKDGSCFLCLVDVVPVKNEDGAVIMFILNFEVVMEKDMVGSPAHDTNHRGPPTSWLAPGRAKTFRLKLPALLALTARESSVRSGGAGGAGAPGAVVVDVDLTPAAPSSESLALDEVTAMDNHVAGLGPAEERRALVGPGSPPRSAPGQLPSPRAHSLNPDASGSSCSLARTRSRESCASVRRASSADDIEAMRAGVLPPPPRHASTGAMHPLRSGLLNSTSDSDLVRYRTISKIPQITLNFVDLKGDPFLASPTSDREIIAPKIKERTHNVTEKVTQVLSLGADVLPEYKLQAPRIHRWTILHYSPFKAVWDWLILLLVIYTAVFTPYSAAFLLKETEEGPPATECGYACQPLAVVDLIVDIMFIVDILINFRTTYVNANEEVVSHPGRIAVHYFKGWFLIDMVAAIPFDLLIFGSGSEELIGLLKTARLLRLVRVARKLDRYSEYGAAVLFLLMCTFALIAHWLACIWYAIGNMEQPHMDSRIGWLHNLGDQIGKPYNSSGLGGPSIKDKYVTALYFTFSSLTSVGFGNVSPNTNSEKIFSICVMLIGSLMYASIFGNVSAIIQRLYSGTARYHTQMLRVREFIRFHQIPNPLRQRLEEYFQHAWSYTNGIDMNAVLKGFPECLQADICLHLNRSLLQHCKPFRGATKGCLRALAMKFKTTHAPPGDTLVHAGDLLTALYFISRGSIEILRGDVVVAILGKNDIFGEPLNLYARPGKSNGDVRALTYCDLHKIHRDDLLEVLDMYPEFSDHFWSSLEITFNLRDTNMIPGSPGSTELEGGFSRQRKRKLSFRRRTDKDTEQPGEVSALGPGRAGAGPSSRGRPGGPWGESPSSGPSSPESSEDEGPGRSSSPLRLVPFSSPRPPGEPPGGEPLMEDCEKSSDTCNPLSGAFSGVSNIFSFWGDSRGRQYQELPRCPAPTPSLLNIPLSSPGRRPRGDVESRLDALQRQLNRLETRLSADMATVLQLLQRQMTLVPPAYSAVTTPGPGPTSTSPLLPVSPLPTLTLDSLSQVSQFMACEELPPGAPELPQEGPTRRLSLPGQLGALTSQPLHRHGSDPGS", "assay": "primary screen, population patch clamp on CHO cells stably expressing hERG; higher = less effect of the substance", "units": {"hERG current change (%, negative = inhibition) at 10uM": "%"}}
{"smiles": "O=C(Nc1ccc(OCC(=O)N2CCOCC2)cc1)Nc1cccc(Cl)c1", "hERG current change (%, negative = inhibition) at 10uM": -7.18}
{"smiles": "Cc1cnc(C(=O)OCC(=O)NC2CCCC(C)C2C)cn1", "note": "(centres unmarked)", "hERG current change (%, negative = inhibition) at 10uM": 6.02}
{"smiles": "Cc1cc(Br)ccc1NC(=O)CNC(=O)c1ccc(-n2cncn2)c([N+](=O)[O-])c1", "hERG current change (%, negative = inhibition) at 10uM": -59.9}
{"smiles": "O=C(COc1ccccc1)Nc1ccccc1C(=O)NCc1ccco1", "hERG current change (%, negative = inhibition) at 10uM": -6.63}
{"smiles": "Cc1c(-c2ccccc2)nc2ccccc2c1C(=O)Oc1ccc([N+](=O)[O-])cc1", "hERG current change (%, negative = inhibition) at 10uM": -21.6}
{"smiles": "Fc1ccc(-[n+]2nc(Nc3ccccc3)sc2-c2c(Cl)cccc2Cl)cc1.[Cl-]", "hERG current change (%, negative = inhibition) at 10uM": -64}
{"smiles": "Cc1ccc(-c2c[n+](CC(=O)c3cccs3)c3n2CCC3)cc1.[Br-]", "hERG current change (%, negative = inhibition) at 10uM": 5.08}
{"smiles": "Nc1ccccc1C(=O)NCCCN1CCOCC1", "hERG current change (%, negative = inhibition) at 10uM": 15.6}
{"smiles": "Cc1ccsc1C(=O)C1CCCN(Cc2cnc(N3CCCC3)s2)C1", "note": "(centres unmarked)", "hERG current change (%, negative = inhibition) at 10uM": -15.3}
{"smiles": "CCOc1ccccc1NC(=O)COC(=O)c1cc[n+]([O-])cc1", "hERG current change (%, negative = inhibition) at 10uM": 12.3}
{"smiles": "CC(=O)Nc1ccc2nc(CN3CCN(CC=C(C)C)C(CCO)C3)ccc2c1", "note": "(centres unmarked)", "hERG current change (%, negative = inhibition) at 10uM": 11.5}
{"smiles": "Cc1c(CN2CCc3c([nH]c4ccccc34)C2C2CCCCC2)cnn1C", "note": "(centres unmarked)", "hERG current change (%, negative = inhibition) at 10uM": -38.7}
{"smiles": "COc1cccc(CN2CCN(CCc3ccccc3)C(CCO)C2)c1OC", "note": "(centres unmarked)", "hERG current change (%, negative = inhibition) at 10uM": -34.8}
{"smiles": "CCN(CC)CCn1c2c(c(SCC(=O)Nc3nc4ccc(C)cc4s3)nc1=O)CCC2", "hERG current change (%, negative = inhibition) at 10uM": -30.4}
{"smiles": "COc1ccc2cc(C(=O)C3CCCN(C(=O)CCc4ccccn4)C3)ccc2c1", "note": "(centres unmarked)", "hERG current change (%, negative = inhibition) at 10uM": -45.2}
{"smiles": "CCOC(=O)CSc1nnc(Cc2ccccc2)n1CC1CCCO1", "note": "(centres unmarked)", "hERG current change (%, negative = inhibition) at 10uM": 5}
{"smiles": "N#C/C(=C\\c1ccccc1)C(=O)Nc1ccccn1", "hERG current change (%, negative = inhibition) at 10uM": 12.7}
{"smiles": "CCOC(=O)C1CSC(CC(=O)Nc2ccc(Cl)cc2)C(=O)N1", "note": "(centres unmarked)", "hERG current change (%, negative = inhibition) at 10uM": -14.9}
{"smiles": "CCOC(=O)C1CCN(c2c(NCc3ccc(N(C)C)cc3)c(=O)c2=O)CC1", "hERG current change (%, negative = inhibition) at 10uM": -5.97}
{"smiles": "COc1ccc(NC(=O)CN2CCN(C(=O)N3CCOCC3)CC2)cc1", "hERG current change (%, negative = inhibition) at 10uM": -14.2}
{"smiles": "O=[N+]([O-])c1ccccc1S(=O)(=O)Oc1ccc(C(=S)N2CCOCC2)cc1", "hERG current change (%, negative = inhibition) at 10uM": -75}
{"smiles": "O=C(CNC(=O)c1ccccc1)OCC(=O)N1N=C(c2ccc(Cl)cc2)CC1c1ccco1", "note": "(centres unmarked)", "hERG current change (%, negative = inhibition) at 10uM": -72.5}
{"smiles": "COc1ccccc1Oc1ccccc1C(=O)O", "hERG current change (%, negative = inhibition) at 10uM": 0.941}
{"smiles": "COc1ccc(-n2cc(-c3ccc(OC)c(OC)c3)[nH]c2=S)cc1", "hERG current change (%, negative = inhibition) at 10uM": 6.1}
{"smiles": "O=C(CNCc1cccs1)Nc1cc(S(=O)(=O)N2CCCC2)ccc1Cl", "hERG current change (%, negative = inhibition) at 10uM": -52}
{"smiles": "CSc1ccccc1C(=O)N1CCCC(CNC(=O)c2ccc(F)cc2)C1", "note": "(centres unmarked)", "hERG current change (%, negative = inhibition) at 10uM": 15.3}
{"smiles": "COc1ccc(S(=O)(=O)N2CCC(n3cnc4ccccc43)CC2)cc1", "hERG current change (%, negative = inhibition) at 10uM": -64.9}
{"smiles": "COc1ccc(-n2cnnc2SCC(=O)N2CCN(c3ccccc3)CC2)cc1", "hERG current change (%, negative = inhibition) at 10uM": -36.2}
{"smiles": "O=C(O)c1cnn(-c2ccccc2)c1-n1cccc1", "hERG current change (%, negative = inhibition) at 10uM": 9}
{"smiles": "Cc1ccn2cc(CCNS(=O)(=O)c3ccc([N+](=O)[O-])cc3)nc2c1", "hERG current change (%, negative = inhibition) at 10uM": -69.7}
{"smiles": "CCOc1ccc(C(=O)C2CCN(CC(=O)Nc3ccccc3N3CCOCC3)CC2)cc1", "hERG current change (%, negative = inhibition) at 10uM": -53.6}
{"smiles": "CCOC(=O)CN1C(=O)S/C(=C/c2ccco2)C1=O", "hERG current change (%, negative = inhibition) at 10uM": 9.39}
{"smiles": "Nc1nc2c(Cl)ccc(Cl)c2s1", "hERG current change (%, negative = inhibition) at 10uM": 10.7}
{"smiles": "CC(=O)N1CCN(C(=O)c2ccc(Cl)c(NC(=O)c3cccs3)c2)CC1", "hERG current change (%, negative = inhibition) at 10uM": -15.3}
{"smiles": "O=C(c1cc(-c2cccs2)nc2ccccc12)N1CCN(S(=O)(=O)c2ccccc2)CC1", "hERG current change (%, negative = inhibition) at 10uM": -5.65}
{"smiles": "CN(Cc1ccccc1)C(=O)CN1C(=O)NC2(CCCCCCC2)C1=O", "hERG current change (%, negative = inhibition) at 10uM": -11.7}
{"smiles": "O=C(Nc1ccccn1)c1cccc(S(=O)(=O)N2CCCC2)c1", "hERG current change (%, negative = inhibition) at 10uM": 9.44}
{"smiles": "Cn1c(N)c(C(=O)COC(=O)/C=C/c2ccc(Cl)cc2)c(=O)n(C)c1=O", "hERG current change (%, negative = inhibition) at 10uM": -43.3}
{"smiles": "COc1ccc2ccccc2c1CNCCc1ccccc1.Cl", "hERG current change (%, negative = inhibition) at 10uM": -53.1}
{"smiles": "N#CC1(NC(=O)CSc2nnc(Nc3ccccc3F)s2)CCCC1", "hERG current change (%, negative = inhibition) at 10uM": 0.45}
{"smiles": "C[C@H]1CN=C(Nc2ccccc2)N1CC1CCCCC1", "hERG current change (%, negative = inhibition) at 10uM": 0.474}
{"smiles": "COc1ccccc1C(=O)NCCC(=O)NCc1ccccn1", "hERG current change (%, negative = inhibition) at 10uM": -2.66}
{"smiles": "O=C(CSc1nnc2c(Cl)cc(Cl)cn12)N1CCN(S(=O)(=O)c2ccccc2)CC1", "hERG current change (%, negative = inhibition) at 10uM": -19.1}
{"smiles": "COc1cc(C#N)ccc1OCC(=O)Nc1ccc(C)c(S(=O)(=O)N2CCOCC2)c1", "hERG current change (%, negative = inhibition) at 10uM": -36.1}
{"smiles": "O=C(NCCN1CCOCC1)/C(=C/c1ccco1)NC(=O)c1ccccc1", "hERG current change (%, negative = inhibition) at 10uM": -5.48}
{"smiles": "CCCC(=O)NCCc1nc2cc([N+](=O)[O-])ccc2n1C", "hERG current change (%, negative = inhibition) at 10uM": -16.4}
{"smiles": "O=C(CCCCCn1c(=O)[nH]c2ccccc2c1=O)NCCCN1CCN(c2ccccc2F)CC1", "hERG current change (%, negative = inhibition) at 10uM": -79.2}
{"smiles": "C=CC[n+]1c(C)csc1Nc1cccc(Br)c1.[Br-]", "hERG current change (%, negative = inhibition) at 10uM": -6.64}
{"smiles": "CCN(CC)c1ccc(CNCCc2ccccc2F)cc1.Cl", "hERG current change (%, negative = inhibition) at 10uM": -5.46}
{"smiles": "O=C(CN1CCN(c2ccccn2)CC1)Nc1ccc(F)c(F)c1", "hERG current change (%, negative = inhibition) at 10uM": -27.6}
{"smiles": "Cc1ccccc1S(=O)(=O)Cc1ccc(C(=O)NCCc2ccccc2)o1", "hERG current change (%, negative = inhibition) at 10uM": -30.6}
{"smiles": "CCCn1ncc(CN2CCC(C(=O)Nc3cccc(-c4cccc(F)c4)c3)CC2)c1C", "hERG current change (%, negative = inhibition) at 10uM": -71.7}
{"smiles": "Cc1cccc(-c2nnc(SCC(=O)Nc3cc(C)on3)n2C)c1", "hERG current change (%, negative = inhibition) at 10uM": 1.68}
{"smiles": "O=C(c1ccc(OC2CCN(CCO)CC2)cc1)N1CCCC1", "hERG current change (%, negative = inhibition) at 10uM": 18.1}
{"smiles": "COc1ccc(CN2CCN(C3CCC3)CC2CCO)c(F)c1", "note": "(centres unmarked)", "hERG current change (%, negative = inhibition) at 10uM": 9.71}
{"smiles": "CCC(C(=O)Nc1ccncc1)c1ccccc1", "note": "(centres unmarked)", "hERG current change (%, negative = inhibition) at 10uM": 0.0329}
{"smiles": "COc1ccc(-c2c[n+]3c(n2-c2ccccc2)CCCCC3)cc1.[Br-]", "hERG current change (%, negative = inhibition) at 10uM": -18.6}
{"smiles": "O=C(CCCn1c(=O)[nH]c2cc(Cl)ccc2c1=O)NCCCN1CCCC1", "hERG current change (%, negative = inhibition) at 10uM": 14.6}
{"smiles": "CCC(CC)c1nnc(NC(=O)c2c(-c3ccccc3)noc2C)s1", "hERG current change (%, negative = inhibition) at 10uM": -9.78}
